LYPLA2 inh – blocks human lysophospholipase 2, a PME1 counter-screen; inhibition, % at 5.9 µM; O95372; recombinant LYPLA2, FP-Rh probe fluorescence polarization; 320,000 tested, 0.38% active;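 active = inhibition above the screen-wide mean plus 3 SD, limit set per campaign, cut at about 26% in these data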;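 also: 0% = LYPLA2 with DMSO and 100% = wells lacking LYPLA2 enzyme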
LYPLA1 counter – counter-screen for PME1 inhibitors: inhibitors of human LYPLA1 | O75608 | recombinant LYPLA1, FP-Rh probe fluorescence polarization | inhibition, % at 5.9 µM | 320,000 tested, 0.16% active;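 active = inhibition above the mean of all tested compounds plus 3 SD, set per campaign, cut at about 14% in these data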;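 also: inhibitors block serine hydrolase probe labeling of LYPLA1 so polarization falls; 0% = enzyme with DMSO and 100% = wells lacking LYPLA1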
Fam108B counter – Fam108B inhibition, counter-screen for RBBP9 inhibitors | 300,000 tested, 0.33% active | inhibition, % at 9.51 µM | recombinant Fam108B, FP-Rh probe fluorescence polarization;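 active = inhibition above the screen mean inhibition plus 3 SD, computed separately per campaign, cut at about 18% in these data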;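 also: inhibitors lower polarization as less probe binds the enzyme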
PP5 inh – blocks human protein phosphatase 5 activity | 320,000 tested, 0.18% active | purified PP5c, OMFP substrate fluorescence | inhibition, % at 6.7 µM | AID 1987;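 active = inhibition above the campaign's mean inhibition across all tested compounds plus 3 SD, cut at about 9.5% in these data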;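 also: 0% = DMSO only and 100% = 100 µM cantharidin control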
Target sequence (P53041 whole entry, looked up): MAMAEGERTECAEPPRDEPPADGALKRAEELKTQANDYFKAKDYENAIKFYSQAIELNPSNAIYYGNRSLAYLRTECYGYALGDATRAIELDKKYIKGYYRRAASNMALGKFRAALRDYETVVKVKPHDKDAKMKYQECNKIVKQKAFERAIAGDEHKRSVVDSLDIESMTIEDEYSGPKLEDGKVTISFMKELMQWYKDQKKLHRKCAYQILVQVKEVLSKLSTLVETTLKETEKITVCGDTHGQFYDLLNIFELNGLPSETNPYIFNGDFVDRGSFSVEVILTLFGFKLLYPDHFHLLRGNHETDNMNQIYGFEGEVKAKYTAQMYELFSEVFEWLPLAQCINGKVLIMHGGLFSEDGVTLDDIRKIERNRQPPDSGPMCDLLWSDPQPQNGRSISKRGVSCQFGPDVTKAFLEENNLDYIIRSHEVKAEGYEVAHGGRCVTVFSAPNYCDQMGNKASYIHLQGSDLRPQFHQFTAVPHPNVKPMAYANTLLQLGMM
PP1 inh – blocks human PP1-alpha phosphatase, a PP5 counter-screen. P62136. purified PP1alpha, OMFP fluorescence. inhibition, % at 6.7 µM. 320,000 tested, 0.9% active;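 active = inhibition above the mean inhibition of all tested compounds plus 3 SD, computed separately for each screening campaign, cut at about 15% in these data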
PME-1 inh – PME-1 (human) inhibition; recombinant PME-1, FP-Rh probe fluorescence polarization; Q9Y570; AID 2130; 320,000 tested, 0.53% active; inhibition, % at 5.9 µM;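 active = inhibition above the campaign mean of all compounds plus 3 SD, cut at about 26% in these data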;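 also: competitive labeling of PME-1 active site by serine hydrolase directed probe; 0% = PME-1 with DMSO and 100% = wells lacking PME-1 enzyme; inhibitors block probe labeling so polarization falls and inhibition rises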
PP5 conf – PP5 (human) inhibition, confirmation | shares compounds with PP5 inh | Purified PP5, fluorogenic phosphatase substrate, fluorescence | inhibition, % at 6.7 µM | 460 tested, 22% active | AID 2331; in the data active = inhibition above about 9.5%
PP1 inh counter – PP1 phosphatase inhibition, counter-screen for PP5 inhibitors; shares compounds with PP5 inh; PP1 enzyme, fluorescent phosphatase substrate; inhibition, % at 6.7 µM; 460 tested, 4% active; AID 2355; in the data active = inhibition above about 16%
Active calls of the source: *. Sampled rows, rich in hits. Any-hit rate of the full collection: about 1.8%.

CCC(NC(=S)NCc1ccc(F)cc1)c1ccccc1 (stereo unspecified) was read as LYPLA2 inh -6, LYPLA1 counter -5, Fam108B counter -1, PP5 inh 1, PP1 inh -1 and PME-1 inh 5.
Screening Nc1ccc(N=Nc2ccccc2O)c(N)c1 returned LYPLA2 inh 5, LYPLA1 counter -1, Fam108B counter 4, PP5 inh 12*, PP1 inh -11, PME-1 inh 14, PP5 conf 1 and PP1 inh counter -2.
Screening COc1ccc(CNC(=O)c2ccc(S(=O)(=O)NCc3ccco3)cc2)cc1 returned LYPLA2 inh 1, LYPLA1 counter -2, PP5 inh 2, PP1 inh 3 and PME-1 inh -7.
For O=[N+]([O-])c1ccc(O)c(-c2nn[nH]n2)c1 the results were LYPLA2 inh -1, LYPLA1 counter 0, Fam108B counter 3, PP5 inh 30*, PP1 inh 1, PME-1 inh -4, PP5 conf 18* and PP1 inh counter -5.
For COc1cccc(NC(=O)CN(C)C(=O)c2cccnc2Nc2cccc(C(F)(F)F)c2)c1 the results were LYPLA2 inh -33, LYPLA1 counter -18, PP5 inh 14*, PP1 inh 8, PME-1 inh -30, PP5 conf 9.7* and PP1 inh counter 10.
Screening CN(Cc1ccccc1)C(=O)c1ccc(NC(=O)Cc2cccc(NC(=O)C3CCN(C(=O)C4CCCCC4)CC3)c2)cc1 returned LYPLA2 inh -12, LYPLA1 counter -7, PP5 inh 2, PP1 inh 1 and PME-1 inh -11.
Screening Cc1cc(Cl)ccc1NC(=O)CN1C(=O)C(=O)N(C2CCCC2)C1=O returned LYPLA2 inh 0, LYPLA1 counter -4, PP5 inh 5, PP1 inh 0 and PME-1 inh 3.
Screening CCCCc1c(C(=O)O)cc(OC)cc1C(=O)O returned LYPLA2 inh 2, LYPLA1 counter -2, Fam108B counter -5, PP5 inh 2, PP1 inh -6 and PME-1 inh -3.
Screening CC(/C=N/NC(=O)c1ccccc1F)=C\c1ccccc1 returned LYPLA2 inh -8, LYPLA1 counter 0, Fam108B counter -3, PP5 inh 0, PP1 inh -4 and PME-1 inh -10.
Clc1ccc(C2[C@H]3CN(Cc4ccc(-c5ccccc5)cc4)[C@H](c4ccccc4)C34CC2(c2ccccc2)C4)cn1 (stereo partly specified) was read as LYPLA2 inh -1, LYPLA1 counter 3, Fam108B counter -1, PP5 inh 0, PP1 inh 4 and PME-1 inh -2.
Screening COc1cccc(/C=N/NC(=O)c2nc(-c3ccccc3)cc(-c3ccccc3)n2)c1O returned LYPLA2 inh -9, LYPLA1 counter -9, Fam108B counter 3, PP5 inh 3, PP1 inh 6 and PME-1 inh -13.
Screening CN(C(=O)c1ccc(NC(=O)Cc2ccc(NC(=O)C3CCN(C(=O)C4CC4)CC3)cc2)cc1)C1CC1 returned LYPLA2 inh 5, LYPLA1 counter 4, PP5 inh -1, PP1 inh -6 and PME-1 inh 1.
`COC/C=C/C1=CC2=CC(=O)C(C)(OC(=O)c3cnc4ccccc4n3)C(=O)C2=CN1C1CC1` (stereo unspecified) gave LYPLA2 inh 6, LYPLA1 counter 0, Fam108B counter 3, PP5 inh -4, PP1 inh 0 and PME-1 inh -3.
O=C(O)c1ccccc1-c1nc2ccccc2c(=O)[nH]1 was read as LYPLA2 inh 6, LYPLA1 counter 2, Fam108B counter 0, PP5 inh 1, PP1 inh -2 and PME-1 inh 0.
`CC(C)C[C@H](NC(=O)c1[nH]cnc1C(=O)N[C@@H](C)C(=O)OC(C)(C)C)C(=O)OC(C)(C)C` gave LYPLA2 inh 0, LYPLA1 counter -1, Fam108B counter -1, PP5 inh 11*, PP1 inh 10, PME-1 inh 3, PP5 conf 7 and PP1 inh counter 8.
CCc1ccc(C(=O)NNC(=S)Nc2ccc(S(N)(=O)=O)cc2)s1 was read as LYPLA2 inh -10, LYPLA1 counter -1, Fam108B counter -1, PP5 inh 14*, PP1 inh -1, PME-1 inh 0, PP5 conf -2 and PP1 inh counter 1.
For CC(C)C[C@H](NC(=O)c1nc[nH]c1C(=O)NCC(=O)OC(C)(C)C)C(=O)OCc1ccccc1 the results were LYPLA2 inh -10, LYPLA1 counter -7, Fam108B counter -1, PP5 inh 12*, PP1 inh 9, PME-1 inh 3, PP5 conf 9 and PP1 inh counter 9.
`COc1ccc(C(=O)Nc2ccc(S(=O)(=O)NC(C)=O)cc2)cc1` gave LYPLA2 inh 7, LYPLA1 counter 0, Fam108B counter -2, PP5 inh 12*, PP1 inh -1, PME-1 inh -1, PP5 conf -7 and PP1 inh counter -5.
O=C(CCN1CCN(CCO)CC1)Nc1ccc(OCc2ccccc2)cc1 was read as LYPLA2 inh -3, LYPLA1 counter -1, Fam108B counter -3, PP5 inh 10*, PP1 inh -5, PME-1 inh -8, PP5 conf -2 and PP1 inh counter -3.
`COc1cccc(-c2ncc3ccccc3c2COC(=O)N2CCCCC2)c1` gave LYPLA2 inh 4, LYPLA1 counter 0, PP5 inh 4, PP1 inh 3 and PME-1 inh 0.
CCOC(=O)C1=C(C)Nc2ccccc2N/C1=N\S(=O)(=O)c1ccc(Cl)cc1 was read as LYPLA2 inh 2, LYPLA1 counter -4, PP5 inh 4, PP1 inh -4 and PME-1 inh 2.
`CCNc1nc(Nc2ccc(C)c(Cl)c2)c2cnn(C)c2n1` gave LYPLA2 inh -7, LYPLA1 counter 2, Fam108B counter 13, PP5 inh 10*, PP1 inh 6, PME-1 inh 24, PP5 conf 0 and PP1 inh counter 3.
O=C1CCCC2=C1C(c1cccs1)Nc1ccc3ncccc3c12 (stereo unspecified) was read as LYPLA2 inh -1, LYPLA1 counter 2, Fam108B counter 1, PP5 inh 3, PP1 inh -3 and PME-1 inh 1.
Screening Cc1nc2c(ncn2-c2ccccc2)c(=O)n1NC(=O)CN1CCCCC1 returned LYPLA2 inh 2, LYPLA1 counter 2, Fam108B counter -3, PP5 inh 13*, PP1 inh 2, PME-1 inh 3, PP5 conf -5 and PP1 inh counter -4.
